Laboratory results taken from PubChem BioAssay.
Active and inactive are the calls of the source.

Assays:
[1] = compound effects on lung adenocarcinoma cell viability – A549, calcein-AM fluorescence, 48 h, basal, profiling panel (AID 1162); conditions: higher = more signal
[2] = compound effects on differentiated 3T3-L1 adipocyte viability – cell-based, 3T3-L1 adipocytes, calcein-AM fluorescence, 48 h, basal, profiling panel (AID 1163); conditions: 3T3-L1 adipocytes viability, higher = more signal
[3] = compound effects on hepatocellular carcinoma cell viability – HepG2, calcein-AM fluorescence, 48 h, basal, profiling panel (AID 1164); conditions: higher = more signal
[4] = compound effects on multiple myeloma cell viability – MM1S, calcein-AM fluorescence, 48 h, basal, profiling panel (AID 1165); conditions: higher = more signal
[5] = calcein-AM signal in unstimulated myeloma cells – cell-based, calcein-AM fluorescence, 48 h, PK04 Diversity Set, profiling panel (AID 1166); conditions: RPMI8226 myeloma viability, higher = more signal;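 also: cells grown under basal conditions without added stimulus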
[6] = JC-1 mitochondrial signal, unstimulated HepG2 cells – cell-based, JC-1 fluorescence, 24 h, 100 nL compound, profiling panel (AID 1167); conditions: HepG2 mitochondrial potential, higher = more signal
[7] = JC-1 mitochondrial signal, unstimulated adipocytes – cell-based, JC-1 fluorescence, 3T3-L1 adipocytes, 24 h, 100 nL compound, profiling panel (AID 1168); conditions: JC-1 mitochondrial fluorescence, higher = more signal, called active from +8 up or from −8 down
[8] = JC-1 mitochondrial signal, unstimulated myeloma cells – cell-based, JC-1 fluorescence, RPMI8226, 24 h, 100 nL compound, profiling panel (AID 1169); conditions: JC-1 mitochondrial potential fluorescence, higher = more signal
[9] = JC-1 mitochondrial signal, unstimulated MM1S myeloma – cell-based, JC-1 fluorescence, 24 h, 100 nL compound, profiling panel (AID 1170); conditions: MM1S mitochondrial potential, higher = more signal
[10] = resazurin metabolic signal in A549 cells – cell-based, resazurin fluorescence, 24 h, PK04 Diversity Set, profiling panel (AID 1171); conditions: A549 viability, higher = more signal, called active from +8 up or from −8 down
Also: test concentration not given here.

SMILES | z-score [1] | z-score [2] | z-score [3] | z-score [4] | z-score [5] | z-score [6] | z-score [7] | z-score [8] | z-score [9] | z-score [10]
O=C1C2C=CC(C(O)C3CCCCC3)N(Nc3ccccc3F)C2C(=O)N1c1ccccc1 (stereo not given) | -0.112 | 0.1 | -0.528 | 0.345 | -0.925 | -0.804 | -0.865 (inactive) | -0.224 | -0.433 | -0.852 (inactive)
C=C1C(=O)C=C2CN(C(=O)c3ccccc3)[C@@](Cc3ccc(F)cc3)(C(=O)OC)[C@@H]12 | -3.89 | -1.94 | -5.62 | -3.36 | -4.73 | -3.92 | 3.42 (inactive) | -0.764 | -2.82 | -7 (inactive)
[N-]=[N+]=NCc1ccccc1[C@H]1OC(c2ccc(OCCCO)cc2)=N[C@@]1(CCS(=O)(=O)c1ccccc1)C(=O)NCCN1CCOCC1 | 1.69 | -0.328 | 1.14 | -1.03 | 0.511 | 0.418 | -0.221 (inactive) | -0.556 | -0.801 | 0.0651 (inactive)
COc1ccc(NN2C(C(O)c3ccccc3)C=CC3C(=O)N(C4CCCCC4)C(=O)C32)cc1 (stereo not given) | -0.408 | -0.503 | 0.0544 | -1.37 | -1.82 | -0.536 | 0.0258 (inactive) | -0.335 | -0.253 | 1.67 (inactive)
CCOC(=O)C[C@H]1[C@H](OC(=O)c2cc3ccccc3oc2=O)[C@@H](NC(=O)c2ccc(-c3ccccc3)cc2)c2cc(OCCCO)ccc2N1C(=O)Cc1ccc(OC)cc1 | -0.382 | 1 | 0.0719 | 0.17 | -0.84 | -0.0623 | -1.08 (inactive) | -0.97 | -0.0508 | 0.0573 (inactive)
COc1ccc([Si](C)(C)[C@H]2[C@H](CC(=O)N3CCC[C@H]3CO)O[C@@]3(C(=O)N(Cc4cccc(N5CCCCC5=O)c4)c4ccccc43)[C@@H]2C)cc1 | 0.239 | 0.112 | -0.134 | -2.65 | -3.15 | 2.8 | 0.0592 (inactive) | -0.893 | 0.286 | 0.423 (inactive)
CCCC[C@@H](O)C1=C(C)Cn2c(=O)n(-c3ccccc3)c(=O)n2[C@H]1CO | 1.38 | 0.345 | 0.108 | 0.548 | 0.617 | 0.372 | 0.276 (inactive) | -0.347 | -0.804 | -1.16 (inactive)
COC(=O)C(CC#Cc1ccc2c(c1)[C@]1(C(=O)N2)[C@H](C(=O)N2CCN(c3ncccn3)CC2)[C@H]2C(=O)O[C@H](c3ccccc3)[C@H](c3ccccc3)N2[C@@H]1c1ccc(O)cc1)C(=O)OC | 0.489 | -0.569 | 1.24 | 0.142 | -2.03 | -0.921 | 0.00989 (inactive) | -1.09 | -0.205 | -0.423 (inactive)
COCCCNC(=O)[C@@]1(CCC(=O)OC(C)(C)C)N=C(c2ccc(OCCCO)cc2)O[C@H]1c1ccccc1 | 0.899 | -0.0512 | 0.317 | 0.32 | 0.678 | 0.842 | 2.11 (inactive) | 0.721 | -1.08 | -0.376 (inactive)
CO[C@H]1O[C@H](CO)[C@@H](OC(=O)Nc2cccc(F)c2)[C@H](OC(=O)Nc2ccc3c(c2)OCO3)[C@@H]1OC(=O)Nc1ccc2c(c1)OCO2 | -1.33 | 0.726 | -1.07 | -1.49 | -1.74 | -0.96 | -0.672 (inactive) | -0.571 | -0.964 | -1.47 (inactive)
CO[C@H]1O[C@H](CO)[C@@H](OC(=O)Nc2cccc(F)c2)[C@H](OC(=O)c2cc3ccccc3[nH]2)[C@H]1OC(=O)c1cc2ccccc2[nH]1 | 1.16 | 0.437 | 0.387 | 0.0134 | 0.804 | -1.56 | 2.42 (inactive) | -0.397 | -0.415 | -2.49 (inactive)
